From PubChem BioAssay (NCI) come the findings set out here.

The panel holds about 83,000 compounds, 20% with a hit somewhere; the sample as a whole holds those more often.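 A percent growth of 40 corresponds to 60% growth inhibition; 0 means no net growth; -100 means all cells died. Active threshold: below 10.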 Unmarked numbers belong to inactive results. Active and inactive are the calls of the source.

The test relates to MDA-MB-468 breast. The test can be described thus: NCI-60 one-dose screen, 48 h (100 = growth as untreated, 0 = no growth, -100 = all killed). Particulars: 10 µM unless noted.
For `COc1cc(Oc2cc(-c3cccnc3)ccc2NC(=O)Nc2ccc(F)cc2F)cc(OC)c1OC`, the growth was 97.7%.

As to `Cc1ccc(S(=O)(=O)N2CCc3ccc(O)c4c3C2Cc2ccc3c(c2-4)OCO3)cc1` (centres undefined), the growth is 1.75% (active).

For the molecule `COc1ccc(C2C3=C(COC3=O)N(CCO)c3cc(OC)c(OC)cc32)cc1` (centres undefined), the growth is 110%.

Take `COc1cc(-c2nn(-c3cccc(NC(=O)NCCNC(=O)c4ccccc4)c3)cc2-c2ccncc2)ccc1Cl`: the growth is 12.1%.

As for `CCC1=C(c2ccc(OC)cc2)C(C)(C)Oc2c1ccc(O)c2CN1CCCC1`, the growth was -45.1% (active).

Consider `NS(=O)(=O)c1ccc(Nc2nc(N/N=C/CCc3ccccc3)nc(Nc3ccccc3)n2)cc1`, for which the growth is 88.6%.

In the case of `O=C(Cn1cc[n+](CC(=O)c2ccc(-c3ccccc3)cc2)c1)Nc1cccc2cccnc12`, the growth was 8.42% (active).

Turning to `CC(C)c1ccc(COCc2cc(CN3CCCC3)c(O)c3ncccc23)cc1`, the growth was -21.1% (active).

Consider `CCOC(=O)c1c(NC(=O)c2ccc(C(C)C)cc2)sc2c(CN(C)C)c(O)ccc12`, for which the growth was -53.1% (active).

In the case of `COc1cc(OC)cc(N2C(=O)N(Cc3ccc(C(C)(C)C)cc3)c3ccccc3S2(=O)=O)c1`, the growth was 51.8%.

In the case of `CC/C(=N/NC(N)=O)c1ccccc1`, the growth was 103%.

On to `CCOC(=O)C1C(=O)NC(C(=O)OCC)(C(=O)OCC)C1CC` (centres undefined), for which the growth is 108%.

As for `CCNCCNc1cc(C2CCCCC2)c(C#N)c2nc3ccccc3n12`, the growth was -45.3% (active).

For the molecule `N#CCCN1C/C(=C/c2ccc(Br)cc2)C(=O)/C(=C/c2ccc(Br)cc2)C1`, the growth was -71.3% (active).

`C=C1CC[C@@H]2[C@]3(C)COC(c4ccccc4)O[C@@H]3CC[C@@]2(C)[C@@H]1C/C=C1/C(=O)OC[C@H]1O` (some centres undefined): the growth is 91.4%.

As to `CCCCCc1cc[n+](CC(=O)c2ccc([N+](=O)[O-])cc2)cc1`, the growth is 11.8%.

With `C[C@]12O[C@H]1[C@H](O)c1c(cc(O)c3c1C(=O)c1cccc(O)c1-3)C2=O`, the growth was 83.3%.

As for `NC(=S)N/N=C\c1nccc2c(C(F)(F)F)cccc12`, the growth was -64.8% (active).

Turning to `Cc1cc(-c2nnc(/C=C/c3ccc4c(c3)OCO4)o2)n[nH]1`, the growth is 54%.

`Cc1ccccc1NC(=O)c1sc2nc(C)c(C(=O)/C=C/c3ccccc3)cc2c1N`: the growth is 9.61% (active).

For `NCCCNc1nc2ccccc2c2c(=O)c3cc(Cl)ccc3sc12`, the growth is -19.1% (active).

Turning to `O=S(=O)(Oc1ccc(-c2nnc(Nc3ccccc3)s2)cc1)C(F)(F)C(F)(F)C(F)(F)C(F)(F)C(F)(F)C(F)(F)F`, the growth was 99.8%.

On to `C=C(c1ccc(C(=O)O)cn1)c1cc2c(cc1C)C(C)(C)CCC2(C)C`, for which the growth is 91.5%.

Regarding `COc1ccc(OC)c(/C=C/C(=O)N/N=C/c2ccccc2)c1`, the growth was 28.1%.
